From PubChem BioAssay (NCI)
Compounds without any hit were thinned out: in the full panel of roughly 83,000, 20% have a hit.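 48-hour exposure, single concentration, 96-well plates; percent growth endpoint where 0 means no net growth. Active: below 10.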 Unmarked numbers belong to inactive results. Active and inactive are the calls of the source.

How the values were obtained:
Assay in all cases: NCI-60 one-dose screen, 48 h (100 = growth as untreated, 0 = no growth, -100 = all killed)
Conditions in all cases: 10 µM unless noted
NCI-H23 lung = test system: NCI-H23 lung
NCI-H226 lung = test system: NCI-H226 lung
NCI-H322M lung = test system: NCI-H322M lung
HOP-62 NSCLC = test system: HOP-62 NSCLC
NCI-H460 lung = test system: NCI-H460 lung
A549/ATCC NSCLC = test system: A549/ATCC NSCLC
786-0 renal = test system: 786-0 renal
COLO 205 colon = test system: COLO 205 colon
DU-145 prostate = test system: DU-145 prostate
K-562 leukemia = test system: K-562 leukemia
MALME-3M melanoma = test system: MALME-3M melanoma
MDA-MB-231 breast = test system: MDA-MB-231 breast
RXF 393 renal = test system: RXF 393 renal
SF-268 CNS = test system: SF-268 CNS
SF-295 CNS = test system: SF-295 CNS
SF-539 CNS = test system: SF-539 CNS
UACC-257 melanoma = test system: UACC-257 melanoma
M14 melanoma = test system: M14 melanoma

Compound | growth (NCI-H23 lung) | growth (NCI-H226 lung) [%] | growth (NCI-H322M lung) [%] | growth (HOP-62 NSCLC) | growth (NCI-H460 lung) | growth (A549/ATCC NSCLC) | growth (786-0 renal) | growth (COLO 205 colon) | growth (DU-145 prostate) | growth (K-562 leukemia) | growth (MALME-3M melanoma) | growth (MDA-MB-231 breast) | growth (RXF 393 renal) | growth (SF-268 CNS) | growth (SF-295 CNS) | growth (SF-539 CNS) | growth (UACC-257 melanoma) | growth (M14 melanoma)
O=c1[nH]c2cc(O)ccc2n2cc3c(F)cccc3c12 | 39.6% | 60.8 | 29.4 | 21.1% | 2.7% (active) | 22% | 28.7% | 66.2% | 33.9% | 24.3% | 40.3% | 52.4% | 4.74% (active) | 19.4% | 15.4% | 16.6% | 51.2% | 25.2%
CCCCCCCCCCC(C[N+](C)(C)C/C=C/c1ccccc1)C(O)c1ccccc1 (stereo unspecified) | 7.14% (active) | 29 | 46.7 | -30.3% (active) | 5.75% (active) | 54.5% | -5.14% (active) | -89.2% (active) | 1.19% (active) | -35.9% (active) | -28.6% (active) | -55.9% (active) | -54.3% (active) | -0.479% (active) | 35.6% | 40.5% | 21% | 6.02% (active)
O=C(/C(Br)=C/c1ccccc1)c1ccccc1 | 93.3% | 110 | 107 | 80.3% | 84.9% | 78.6% | -90.5% (active) | -70.8% (active) | 64.1% | -1.65% (active) | -36.9% (active) | 42.6% | -58.2% (active) | 78.9% | 103% | -41.7% (active) | -5.24% (active) | -95.4% (active)
C/C=C/C/C=C/[C@H](C)C[C@H](O)[C@@H]1C[C@@H]2O[C@H]2/C=C/[C@@H]2OC(C)(C)O[C@H]2/C=C/C[C@H](C)CC(=O)O1 | 36.3% | 30.5 | 55.5 | 41.6% | 17.4% | 24.7% | 53.5% | 61.1% | 36.1% | 30.1% | 87.6% | 61.6% | 81.1% | 46.9% | 28.8% | 71% | 69.9% | 36.8%
CCCCCCC(C)N(CC(C)(C)O)C(=O)c1ccc([N+](=O)[O-])cc1 (stereo unspecified) | 99.2% | 95.2 | 91.1 | 87.3% | 105% | 104% | 94.5% | 99.6% | 101% | 85.1% | 95.8% | 106% | 100% | 110% | 88.6% | 108% | 106% | 93.4%
CC(=O)N1CCN(CCNC(=O)n2cc(-c3ccncc3)c(-c3ccc(O)c(Cl)c3)n2)CC1 | 109% | 112 | 141 | 106% | 103% | 100% | 113% | 119% | 105% | 91.8% | 90.6% | 107% | 120% | 107% | 130% | 101% | 103% | 70.2%
O=C(NCCO)C(F)(F)F | 109% | 111 | 105 | 104% | 109% | 98.4% | 93.9% | 110% | 109% | 105% | 95.6% | 107% | 108% | 102% | 95.5% | 93.5% | 99.3% | 101%
COc1cc(-c2nn(-c3ccc(NC(=O)c4ccc(Cl)c(Cl)c4)cc3)cc2-c2ccncc2)ccc1Cl | 77.8% | 88.3 | 101 | 52.7% | 48.3% | 68.3% | -34.5% (active) | 52.6% | 82% | 17% | 111% | 54.9% | -55.1% (active) | 67.6% | -42.3% (active) | 47.7% | 110% | 62.3%
COc1ccc(/C=N/c2cc(C(C)(C)C)nn2-c2ccccc2)cc1 | 106% | 89 | 110 | 111% | 97.1% | 101% | 93.7% | 105% | 113% | 92.2% | 121% | 99.7% | 126% | 101% | 96.6% | 92.5% | 96.8% | 115%
O=C1Nc2c(c(=O)n(-c3ccccc3)c3ccccc23)C(c2ccc(Cl)cc2)N1 (stereo unspecified) | 90.4% | 99.2 | 95.5 | 84.2% | 47.7% | 76.2% | 60.8% | 107% | 86.7% | 93.7% | 121% | 89.1% | 103% | 70.9% | 65.3% | 77% | 118% | 95.2%
CC(=O)Nc1nc(C)c(C(=O)N/N=C/N2CCCCC2)s1 | 108% | 103 | 123 | -100% (active) | 110% | 104% | 114% | 114% | 137% | 137% | 119% | 111% | 112% | 111% | 127% | 99.3% | 120% | 111%
Cc1ccccc1-n1c(C)nc2cc(NC(=O)c3ccc(Cl)cc3)ccc2c1=O | 64.3% | 88.8 | 94.2 | 97.4% | 72.4% | 72.2% | 67.6% | 119% | 87.6% | 55.8% | 53.5% | 58.4% | 77.7% | 77.8% | 59.7% | 58.2% | 59.7% | 68.7%
O=C(Nc1ccc(-n2cc(-c3ccncc3)c(-c3ccc(Cl)c(O)c3)n2)cc1)Nc1ccc(Cl)c(C(F)(F)F)c1 | 3.39% (active) | 68.2 | 12 | -7.48% (active) | -29.3% (active) | 6.06% (active) | -44.8% (active) | -66.5% (active) | 23.2% | 8.1% (active) | -13.6% (active) | -24.8% (active) | -47.8% (active) | 23.3% | -44.5% (active) | 2.77% (active) | -9.1% (active) | -58.6% (active)
N=C(c1ccccc1)N(Cc1ccccc1)Cc1ccccc1 | 92.9% | 104 | 84 | 97.1% | 98.3% | 90.3% | 86.5% | 88.2% | 111% | 76.2% | 93.8% | 79.6% | 85% | 103% | 59.2% | 103% | 94% | 78%
CC(O)c1cc[cH-]c1.[Fe+2].c1cc[cH-]c1 (stereo unspecified) | 102% | 91.2 | 92.6 | 99.4% | 114% | 101% | 97.2% | 108% | 108% | 102% | 102% | 110% | 95.6% | 108% | 98.8% | 97% | 96.9% | 95.6%
CC1CCCCC[N+]12CCCC2 (stereo unspecified) | 111% | 93.6 | 96.4 | 103% | 113% | 103% | 96.8% | 108% | 105% | 107% | 100% | 99% | 92% | 109% | 92.2% | 104% | 104% | 102%
CC(=O)Nc1nc(C)c(C(=O)NNS(=O)(=O)c2ccccc2)s1 | 109% | 112 | 99.4 | -98.9% (active) | 110% | 103% | 92.6% | 119% | 135% | 149% | 96.5% | 107% | 110% | 117% | 132% | 101% | 103% | 97.6%
